GPR151 ag: human GPR151 activation; 650,000 tested, 1% active; Q8TDV0; PathHunter beta-arrestin GPR151 cells, luminescence; AID 1508602; activation, % at 11.2 µM; in the data active = activation above about 4.9%
Target sequence (Q8TDV0 whole entry, looked up): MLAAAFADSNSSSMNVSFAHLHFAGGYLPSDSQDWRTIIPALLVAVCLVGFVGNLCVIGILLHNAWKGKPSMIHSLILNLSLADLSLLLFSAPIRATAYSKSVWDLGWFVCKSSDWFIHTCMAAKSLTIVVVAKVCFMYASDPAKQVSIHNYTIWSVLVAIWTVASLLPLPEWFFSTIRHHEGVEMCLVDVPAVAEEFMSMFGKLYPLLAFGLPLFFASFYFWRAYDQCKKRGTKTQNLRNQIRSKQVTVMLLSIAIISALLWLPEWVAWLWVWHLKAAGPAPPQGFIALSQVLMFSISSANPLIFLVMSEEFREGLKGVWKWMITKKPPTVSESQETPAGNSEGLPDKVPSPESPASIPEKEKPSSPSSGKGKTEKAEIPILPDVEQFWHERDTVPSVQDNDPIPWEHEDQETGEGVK
FBW7 act: activators of human E3 ligase FBW7 | Q969H0 | 650,000 tested, 0.13% active | AID 1259310 | normalized activity (activation), % at 26.1 µM | AlphaScreen FBW7–phospho-cyclin E peptide binding, activator screen; in the data active = normalized activity above about 1.9%;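 also: purified mutant Fbw7 with reduced substrate affinity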
MITF inh: human MITF inhibition, primary screen; O75030; AlphaScreen MITF homodimerization, bead proximity signal; inhibition, % at 2.6 µM; 650,000 tested, 0.91% active; AID 1259374; in the data active = inhibition above about 50%
TEAD-YAP inh: TEAD-YAP interaction inhibition; HEK-TIYL cells, TEAD-Gal4/YAP UAS-luciferase luminescence; inhibition, % at 9.12 µM; 640,000 tested, 1.4% active; in the data active = inhibition above about 32%
Of the large screens only hits and unclear results are named; the others gave an inactive call. Compounds with a hit are over-represented: about 3.4% of the library has one in this group of screens.

COc1ccc(-n2nc(C(=O)Nc3cc(Cl)ccc3OC)c3ccccc3c2=O)c(OC)c1	none
O=C(NCc1ncc(C(F)(F)F)cc1Cl)c1cn2ccsc2n1	FBW7 act 2.0
CCN(CC)CC(=O)Nc1ccc2c(c1)OCO2	none
COC(=O)c1cn[nH]c1NC(=S)Nc1c(C)cccc1C	none
CC1=CC(C)(C)N(S(=O)(=O)c2ccc(F)cc2)c2ccc(C)cc21	TEAD-YAP inh 44
COC(=O)COc1cccc2c1ccc1c3c(c(=O)oc12)CCCC3	none
N#Cc1cc2cc3c(cc2nc1SCC(=O)Nc1ccccc1F)OCCO3	TEAD-YAP inh 54
N#C/C(=C1/Nc2ccccc2S1)c1ccnc(OCc2ccc(CN3CCOCC3)cc2)n1	TEAD-YAP inh 86.2
COc1cccc(C(c2sc3ncnn3c2O)N2CCCC(C)C2)c1 (stereo not drawn)	none
COc1cccc(CC2=NOC(C(=O)NCC(C)(C)CO)C2)c1 (stereo not drawn)	none
CCOC(=O)N1CCN(S(=O)(=O)c2cc(C(=O)Nc3ccc(Oc4ccccc4)cc3)ccc2F)CC1	none
COCCNC(=O)c1oc2ccc3c(c2c1C)C(=O)CC1(CCCCC1)O3	none
COc1cc(OC)cc(C(=O)N/N=C(\C)CC(=O)Nc2ccccn2)c1	TEAD-YAP inh 56
N#CC1=C(N)OC2=C(C(=O)CCC2)C1c1ccc(C2C(C#N)=C(N)OC3=C2C(=O)CCC3)cc1 (stereo not drawn)	none
O=C(CCl)Nc1cccc(C(F)(F)F)c1	TEAD-YAP inh 33.5
COC(C(=O)Nc1ccc(Br)c(C)c1)c1ccccc1 (stereo not drawn)	none
CCN(CC)S(=O)(=O)c1ccc(N/N=C/c2ccc(O)cc2O)nc1	TEAD-YAP inh 59
O=C(Nc1ccc(N2CCCC2=O)cc1)c1ccco1	TEAD-YAP inh 59.2
COc1cc(OC)c(CN2CCCC(C)C2)cc1Br (stereo not drawn)	none
CCOC(=O)c1c(N)sc(C(=O)Nc2ccccc2)c1C	TEAD-YAP inh 32.4
Cc1ccc2oc(-c3ccc(Cl)c(NC(=O)Cc4ccccc4)c3)nc2c1	none
OCc1cccc(-c2cnn3c(NCCc4cccnc4)ccnc23)c1	TEAD-YAP inh 89
CN(c1cccc(NS(=O)(=O)c2cc(Cl)ccc2Cl)c1)S(C)(=O)=O	none
COc1cccc2cc(C(=O)N(CC3CCCO3)c3nc4c(C)ccc(C)c4s3)oc12 (stereo not drawn)	none
Cc1nc2sccn2c1CN1CCC2(CC1)CC2C(=O)NCCCc1ccccc1 (stereo not drawn)	none
COc1cccc2c1OC1(CCC(C)CC1)N1N=C(c3ccc(C)o3)CC21 (stereo not drawn)	TEAD-YAP inh 32.9
COc1cc(C2C(C#N)=C(N)N(N(C)C)C3=C2C(=O)CC(c2ccccc2)C3)cc(OC)c1OC (stereo not drawn)	TEAD-YAP inh 57
O=C1CCCN1CCCNc1nc(Nc2ccc(-n3ccnc3)cc2)nc2c1ncn2-c1ccccc1	TEAD-YAP inh 52
COc1ccccc1CCNS(=O)(=O)c1cn(C)c(=O)n(C)c1=O	none
O=C(NCC1CCC2(CCN(Cc3ccc4ccccc4c3)CC2)O1)c1ccco1 (stereo not drawn)	none
CCOC(=O)C1CCN(c2nc3ccc(CC)cc3s2)CC1	TEAD-YAP inh 55.5
COc1ccc(C2NC(=O)NC(C)=C2C(=O)OCc2ccc3c(c2)OCO3)cc1 (stereo not drawn)	TEAD-YAP inh 67.3
COc1cc(C(=O)Nc2ccc(N3CCCC3)c(Cl)c2)cc(OC)c1OC	TEAD-YAP inh 42.0
Cc1ccc(/C=N\NC(=O)C2COc3cc4ccccc4cc3O2)c(O)c1 (stereo not drawn)	none
CCOC(=O)c1c(C)[nH]c(C)c1C(=O)CCl	TEAD-YAP inh 71
CCOc1ccccc1N1CCN(c2nnnn2-c2ccccc2)CC1	TEAD-YAP inh 42
CNC(=O)/C(C#N)=C/c1c(Oc2cc(C)ccc2C(C)C)nc2ccccn2c1=O	TEAD-YAP inh 34.4
O=C(Nc1nccs1)c1cc2c(s1)CCCC2	TEAD-YAP inh 65
O=C1CC(c2ccc(Cl)cc2)Oc2ccccc21 (stereo not drawn)	none
CCN1C(=O)C(=Cc2ccc(-c3ccc(C(C)=O)cc3)o2)C(=O)N(CC)C1=S	MITF inh 78.1
CCCOc1ccccc1C1CC(=O)NC2=C1C(=O)CCC2 (stereo not drawn)	TEAD-YAP inh 50
Cc1ccc(NC(=O)CSc2nc3c(sc(=S)n3-c3ccc(C)c(C)c3)c(=O)n2-c2ccccc2C)cc1	none
O=C(COc1ccc(Br)cc1)Nc1nccs1	TEAD-YAP inh 35

Source: PubChem BioAssay
